Laboratory results as given in PubChem BioAssay (NCI).
About 79,000 compounds went through this panel and 15% of them were active in at least one assay; those are over-represented in the sample as a whole. Rule as the data show it: active = growth inhibition above about 70%; inactive = the rest. Where a SMILES comes first, the peptide text is derived from it. [ ]: non-standard residue; d: D form. ξ: configuration not given here. ξF = NC(Cc1ccccc1)C(=O)O

Legend:
[1] = NCI Yeast Anticancer Drug Screen. Data for the rad50 strain (AID 155);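 also: 0% = growth of vehicle-only cultures of the same strain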; conditions: S. cerevisiae rad50 strain growth inhibition; at 50.0 µM; hits give high values
Outline: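 Relative growth inhibition (compound vs vehicle) was measured in yeast with a defined repair-gene alteration.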

[2] = NCI Yeast Anticancer Drug Screen. Data for the mec2-1 strain (AID 157); conditions: S. cerevisiae mec2-1 strain, at 50.0 µM, hits give high values
Outline: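 mec2-1 yeast strain, carrying an alteration in DNA damage repair or cell cycle control, was exposed to compounds; growth inhibition was measured relative to vehicle-treated controls.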

[3] = NCI Yeast Anticancer Drug Screen. Data for the mlh1 rad18 strain (AID 175); conditions: S. cerevisiae mlh1 rad18 strain growth inhibition; at 50.0 µM; hits give high values
Outline: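 Growth inhibition of the yeast strain was measured after compound exposure and expressed relative to vehicle-treated controls. The strain carries defined defects in DNA damage repair.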

[4] = NCI Yeast Anticancer Drug Screen. Data for the sgs1 mgt1 strain (AID 161);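 also: 0% = growth of cultures given vehicle only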; conditions: S. cerevisiae sgs1 mgt1 strain, at 50.0 µM, hits give high values
Outline: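 Growth of a repair-deficient yeast mutant was monitored after compound treatment and expressed as inhibition relative to vehicle-treated cultures.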

[5] = NCI Yeast Anticancer Drug Screen. Data for the cln2 rad14 strain (AID 165);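 also: 0% = growth equal to vehicle treated cultures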; conditions: S. cerevisiae cln2 rad14 strain, at 50.0 µM, hits give high values
Outline: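 Yeast carrying cln2 and rad14 alterations (cell cycle control and DNA damage repair) were exposed to compounds. Growth inhibition was measured against vehicle-treated controls.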

[6] = NCI Yeast Anticancer Drug Screen. Data for the bub3 strain (AID 167); conditions: S. cerevisiae bub3 mutant strain, at 50.0 µM, hits give high values
Outline: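 Screening used yeast with an engineered genetic alteration affecting cell cycle control. Compound-exposed cultures were compared with vehicle cultures, and reduced growth was taken as inhibition.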

Measured: growth inhibition

Oc1cc(Br)ccc1C=Nc1ccc(N2CCCCC2)cc1
inactive: [1] 25.4% | [2] 10.5% | [3] 17.8%

ClCCCC1(CCCCl)OCCO1
inactive: [1] -21.3% | [3] -2.2%

NC(Cc1ccccc1)C(=O)NCC(=O)NCC(=O)O (stereo not drawn) (H-[ξF]-Gly-Gly-OH)
inactive: [1] 13% | [2] -1.35% | [3] 4.55%

CCN(CC#N)c1ccc(Nc2cc(Cl)ccc2Cl)cc1
inactive: [1] 8.75% | [2] -22.1% | [3] 0.3%

CCOC(=O)C(C#N)C(C(C)=O)C(=O)OCC (stereo not drawn)
inactive: [1] 9.15% | [2] -1.45% | [3] 31.4%

COc1c(OC)c(OC)c2c(c1OC)c(=O)c1ccccc1n2C
inactive: [1] 12.6% | [4] 30.8% | [5] 18.8% | [6] 14.4% | [3] -42.2%

COc1cc(-c2cc(=O)c3c(C)cc(O)cc3o2)cc(OC)c1OC
inactive: [1] -2.1% | [2] -9% | [3] 45.6%

CC1(c2ccc3ccccc3c2)CCC(=O)O1 (stereo not drawn)
inactive: [1] -2.75% | [2] -30% | [3] -4.8%

O=c1oc(-c2ccc(Cl)cc2)nc2cc(Cl)ccc12
inactive: [1] -20.6% | [3] -20.8%

CC(/C=N/N1C(=O)c2ccccc2C1=O)c1ccccc1 (stereo not drawn)
inactive: [1] 12.8% | [2] -11.6% | [3] -10.8%

c1ccc(-c2nc3ccc4ccccc4c3nc2-c2ccccc2)cc1
inactive: [1] -8.85% | [3] 1.85%

CCC1OC2(C)CC(C#N)(C#N)C1(C#N)C(=N)O2 (stereo not drawn)
inactive: [1] 0.6% | [4] -46.4% | [5] -8.2% | [6] -31.4% | [3] -10.7%

CCn1c2[n+](c3ccccc31)CCC2
inactive: [1] -28.6% | [2] -35.2% | [3] 3.65%

COc1ccc(NC(=S)Nc2ccccn2)cc1
inactive: [1] -9.3% | [2] -12.3% | [3] 0.65%

O=C(/C=N/O)Nc1cc(Cl)ccc1Cl
inactive: [1] 17.6% | [3] 17.3%

O=C1c2ccccc2C(=O)c2c1cccc2N1C(=O)C=CC1=O
inactive: [1] 51.2% | [3] 63.7%

CC(=O)C1=C(C)N2C(=NC3=C(CCc4ccccc43)C2c2ccc(Cl)cc2)S1 (stereo not drawn)
inactive: [2] -14.6% | [4] 6.85% | [5] 6.25% | [6] -6.9% | [3] 1.5%

Cc1cc2nn(C3CCCO3)nc2cc1C (stereo not drawn)
inactive: [2] -23.5% | [4] -21.8% | [5] -15.3% | [6] -3.8% | [3] -36.4%

C1CCCCNCCC1
inactive: [2] -22.2% | [4] -56.5% | [5] -3.4% | [6] -26.7% | [3] -27.3%

O=C(Cc1nc2ccc(C(=O)c3ccccc3)cc2[nH]c1=O)C(=O)Nc1ccccc1[N+](=O)[O-]
inactive: [2] -15.6% | [4] 7.75% | [5] 9.35% | [6] 6.15% | [3] 12.3%

CCCCCCCCCCCCOc1ccccc1C=O
inactive: [1] 1.5% | [3] -17.4%

Cc1nc2c(Cl)cc(Cl)c(Cl)c2s1
inactive: [1] 9.65% | [3] 51.1%

CCOC(=O)C(C#N)N=Nc1ccccc1 (stereo not drawn)
inactive: [1] 10.2% | [3] 10.2%

CC1=CC(=O)c2ccc(C)cc2C1=O
inactive: [2] -24.4% | [4] -6.9% | [5] -18.9% | [6] -0.4% | [3] 5.85%

Cc1cc(N(CCC#N)CCC#N)ccc1/C=N/NC(=O)c1cc(Cl)ccc1O
inactive: [2] -18.3% | [4] -40.8% | [6] -23.7% | [3] -32%

O=C(O)c1ccc(NCn2c(=S)[nH]c3ccccc32)cc1O
inactive: [1] -7.6% | [3] -16.2%

CCCCCCCCCCCCC/C=C/[C@H]1[C@@H](C(=O)OC)N1S(=O)c1ccc(C)cc1 (stereo partly drawn)
inactive: [2] -27.6% | [4] 1.25% | [6] -10.5% | [3] -43.5%

N#CC1(C#N)C2CCCCC23OC(=N)C1(C#N)C(c1ccccc1)O3 (stereo not drawn)
inactive: [2] 12.2% | [4] -22.7% | [5] -15.3% | [6] -29.9% | [3] -16.6%
